Reference: PubChem BioAssay (NCATS)
Inconclusive results are not listed. Activity calls are given as the source filed them. Calls come from the whole dose curve; as a rule, active = well fitted curve in the direction sought with a large enough effect; inconclusive = small, poorly fitted or top-dose-only effect, or another doubt; inactive = no such curve, though single readings can be large; an effect the other way counts as inactive or inconclusive.

Key:
WaGa = assay: qHTS assay to identify novel small-molecules to repurpose for Merkel cell carcinoma treatment (AID 1296009); settings: MCC and control cell lines, CellTiter-Glo viability, 72 h; series mostly up to 46 µM; note: nearly all actives have a fitted effect of over 60% in size
Outline: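 Cells were treated for 72 hr at 37 degree celsius with compounds in 8- or 11-point dose response. Viability was read by CellTiter-Glo luminescence, normalized to no-cell (cytotoxicity) and DMSO controls.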

C33A = assay: Primary qHTS to identify gynecologic anti-cancer compounds using libraries of approved drugs and bioactive compounds (AID 1345084); settings: Gynecologic cancer cell panel viability, ATPlite luminescence, 48 h; series mostly up to 57.5 µM; note: nearly all actives have a fitted effect of over 55% in size
Outline: (§1)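 Five-concentration response, 48 h; readout is ATP-driven luciferase luminescence.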

CAOV3 = assay: as above; settings: Gynecologic cancer cell panel viability, ATPlite luminescence, 48 h; series mostly up to 57.5 µM
Outline: as §1

CASKI = assay: as above; settings: Gynecologic cancer cell panel viability, ATPlite luminescence, 48 h; series mostly up to 57.5 µM
Outline: as §1

Es-2 = assay: as above; settings: Gynecologic cancer cell panel viability, ATPlite luminescence, 48 h; series mostly up to 57.5 µM
Outline: as §1

HeLa = assay: as above; settings: Gynecologic cancer cell panel viability, ATPlite luminescence, 48 h; series mostly up to 57.5 µM
Outline: as §1

Hek293T = assay: as above; settings: Gynecologic cancer cell panel viability, ATPlite luminescence, 48 h, control line for the selectivity index; series mostly up to 57.5 µM
Outline: as §1

JEG-3 = assay: as above; settings: Gynecologic cancer cell panel viability, ATPlite luminescence, 48 h; series mostly up to 57.5 µM
Outline: as §1

OV90 = assay: as above; settings: Gynecologic cancer cell panel viability, ATPlite luminescence, 48 h; series mostly up to 57.5 µM
Outline: as §1

PA-1 = assay: as above; settings: Gynecologic cancer cell panel viability, ATPlite luminescence, 48 h; series mostly up to 57.5 µM
Outline: as §1

Measured: Potency

O=C(O)c1ccccc1C(=O)Nc1ccc(S(=O)(=O)Nc2nccs2)cc1
inactive: WaGa | C33A | CAOV3 | CASKI | Es-2 | HeLa | Hek293T | JEG-3 | OV90 | PA-1

NS(=O)(=O)c1ccc(NC(=O)CCC(=O)O)cc1
inactive: WaGa | C33A | CAOV3 | CASKI | Es-2 | HeLa | Hek293T | JEG-3 | OV90 | PA-1

O=C(O)Cn1c(C(=O)Nc2nc(-c3ccccc3Cl)cs2)cc2ccccc21
inactive: WaGa | C33A | CAOV3 | CASKI | Es-2 | HeLa | Hek293T | JEG-3 | OV90 | PA-1

CC(C)CCOC(=O)c1ccc(N(C)C)cc1
inactive: WaGa | C33A | CAOV3 | CASKI | Es-2 | HeLa | Hek293T | JEG-3 | OV90 | PA-1

NC(=O)c1ccc([N+](=O)[O-])cc1Cl
inactive: WaGa | C33A | CAOV3 | CASKI | Es-2 | HeLa | Hek293T | JEG-3 | OV90 | PA-1

O=C1c2ccccc2S(=O)(=O)N1CCCCN1CCN(c2ncccn2)CC1
inactive: WaGa | C33A | CAOV3 | CASKI | Es-2 | HeLa | Hek293T | JEG-3 | OV90 | PA-1

CN(C/C=C/C#CC(C)(C)C)Cc1cccc2ccccc12
inactive: WaGa | C33A | CAOV3 | CASKI | Es-2 | HeLa | Hek293T | JEG-3 | OV90 | PA-1

CC(=O)OC[C@H]1O[C@@](COC(C)=O)(O[C@H]2O[C@H](COC(C)=O)[C@@H](OC(C)=O)[C@H](OC(C)=O)[C@H]2OC(C)=O)[C@@H](OC(C)=O)[C@@H]1OC(C)=O
inactive: WaGa | C33A | CAOV3 | CASKI | Es-2 | HeLa | Hek293T | JEG-3 | OV90 | PA-1

C=CCNC(N)=S
inactive: WaGa | C33A | CAOV3 | CASKI | Es-2 | HeLa | Hek293T | JEG-3 | OV90 | PA-1

Cc1c(I)c(=O)n(-c2ccccc2)n1C
inactive: WaGa | C33A | CAOV3 | CASKI | Es-2 | HeLa | Hek293T | JEG-3 | OV90 | PA-1

O=c1[nH]c(=O)c2ccccc2o1
inactive: WaGa | C33A | CAOV3 | CASKI | Es-2 | HeLa | Hek293T | JEG-3 | OV90 | PA-1

Cc1cccc(C)c1NC(=O)CC12CCCN1CCC2
inactive: WaGa | C33A | CASKI | Es-2 | HeLa | Hek293T | JEG-3 | OV90 | PA-1

Cc1cc(O)cc(C)c1Cl
inactive: WaGa | C33A | CAOV3 | CASKI | Es-2 | HeLa | Hek293T | JEG-3 | PA-1

O=C(O)/C=C/c1ccc(Cn2ccnc2)cc1
inactive: WaGa | C33A | CAOV3 | CASKI | Es-2 | HeLa | Hek293T | JEG-3 | PA-1

CC(C)=CCC[C@@](C)(O)[C@H]1CC=C(C)CC1
inactive: WaGa | C33A | CAOV3 | CASKI | Es-2 | Hek293T | JEG-3 | OV90 | PA-1

CCCCCCCCCCCCCCCCN
inactive: WaGa | C33A | CAOV3 | CASKI | Es-2 | HeLa | JEG-3 | OV90 | PA-1

CC(CSC(=O)c1ccccc1)C(=O)N1C[C@@H](Sc2ccccc2)C[C@H]1C(=O)O (some centres undefined)
inactive: WaGa | C33A | CAOV3 | CASKI | Es-2 | HeLa | Hek293T | JEG-3 | PA-1

CCS(=O)(=O)CCn1c([N+](=O)[O-])cnc1C
inactive: WaGa | C33A | CAOV3 | Es-2 | HeLa | Hek293T | JEG-3 | OV90 | PA-1

C[C@@H](c1ncncc1F)C(O)(Cn1cncn1)c1ccc(F)cc1F (some centres undefined)
inactive: WaGa | C33A | CAOV3 | CASKI | Es-2 | HeLa | Hek293T | JEG-3 | PA-1

COCC(=O)Nc1c(I)c(C(=O)NCC(O)CO)c(I)c(C(=O)N(C)CC(O)CO)c1I (centres undefined)
inactive: WaGa | C33A | CAOV3 | CASKI | HeLa | Hek293T | JEG-3 | OV90 | PA-1

CC(C)c1cc2c(cc1S(=O)(=O)O)[C@@]1(C)CCC[C@@](C)(C(=O)O)[C@@H]1CC2
inactive: WaGa | C33A | CASKI | Es-2 | HeLa | Hek293T | JEG-3 | OV90 | PA-1

Nc1ncnc(Nc2ccccc2)n1
inactive: WaGa | C33A | CAOV3 | CASKI | Es-2 | HeLa | Hek293T | JEG-3 | PA-1

CCOC(=O)[C@H](CCc1ccccc1)N[C@@H](C)C(=O)N1CCC[C@H]1C(=O)O
inactive: WaGa | C33A | CAOV3 | CASKI | Es-2 | HeLa | Hek293T | JEG-3 | OV90 | PA-1
